{
  "source": "paper PMC4336329",
  "about": "(PLoS ONE, 2015)",
  "note": "Out of some 310,000 compounds screened, about 2,200 (0.71%) showed an effect of 50% or more. The effect is printed as a negative number. The entries come from a sample that favours strong results as a whole.",
  "data": [
    {"molecular_target": "human ether-à-go-go-related gene (hERG) potassium channel (human, UniProt Q12809)", "sequence (Q12809 whole entry, looked up)": "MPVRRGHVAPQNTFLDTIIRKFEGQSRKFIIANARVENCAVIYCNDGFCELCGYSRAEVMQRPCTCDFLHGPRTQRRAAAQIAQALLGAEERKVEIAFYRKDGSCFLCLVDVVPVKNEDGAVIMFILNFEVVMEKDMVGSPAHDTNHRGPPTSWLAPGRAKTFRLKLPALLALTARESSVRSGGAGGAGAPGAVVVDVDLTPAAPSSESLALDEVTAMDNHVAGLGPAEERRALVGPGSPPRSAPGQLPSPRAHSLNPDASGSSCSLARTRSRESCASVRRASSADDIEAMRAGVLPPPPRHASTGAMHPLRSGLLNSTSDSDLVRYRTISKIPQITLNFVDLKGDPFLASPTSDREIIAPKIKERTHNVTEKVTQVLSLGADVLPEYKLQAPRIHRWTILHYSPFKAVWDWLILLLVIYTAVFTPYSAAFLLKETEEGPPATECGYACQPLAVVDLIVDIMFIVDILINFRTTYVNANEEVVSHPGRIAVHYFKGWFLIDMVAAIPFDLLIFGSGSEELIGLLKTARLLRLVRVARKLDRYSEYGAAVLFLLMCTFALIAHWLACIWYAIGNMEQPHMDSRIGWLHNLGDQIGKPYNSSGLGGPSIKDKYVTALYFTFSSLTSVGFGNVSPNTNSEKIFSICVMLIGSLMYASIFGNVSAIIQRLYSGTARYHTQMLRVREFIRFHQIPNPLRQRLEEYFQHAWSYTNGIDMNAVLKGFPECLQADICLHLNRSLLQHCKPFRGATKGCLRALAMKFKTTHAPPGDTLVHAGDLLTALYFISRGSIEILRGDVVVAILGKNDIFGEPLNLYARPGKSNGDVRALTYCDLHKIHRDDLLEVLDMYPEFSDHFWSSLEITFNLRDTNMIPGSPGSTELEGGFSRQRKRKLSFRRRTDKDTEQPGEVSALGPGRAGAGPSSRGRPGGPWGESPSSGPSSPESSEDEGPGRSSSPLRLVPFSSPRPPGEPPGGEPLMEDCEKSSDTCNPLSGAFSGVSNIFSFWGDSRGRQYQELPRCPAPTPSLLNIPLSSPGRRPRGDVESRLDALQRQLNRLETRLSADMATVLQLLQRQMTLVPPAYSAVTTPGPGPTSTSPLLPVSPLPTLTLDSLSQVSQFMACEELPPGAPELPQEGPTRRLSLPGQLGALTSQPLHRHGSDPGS", "assay": "primary screen, population patch clamp on CHO cells stably expressing hERG; higher = less effect of the substance", "protocol": "Briefly, Chinese hamster ovary (CHO) cells stably expressing the hERG channel were dislodged from tissue culture flasks and dispensed into PPC plates. […] During the recording, background leak currents were estimated by a 100 ms step to -80 mV from an initial holding potential of -70 mV and subtracted from the subsequent current measurement. The campaign was conducted in two phases using slight differences in recording protocol. In the first phase, the initial voltage pulse used a 100 ms step to -30 mV from a holding potential of -70 mV, a 2 s conditioning step to +25 mV, and a 2 s test step to -30 mV. During the second phase of the screen, the potential during the conditioning step was raised to +45 mV. In both phases of the campaign, a secondary voltage pulse was applied using the same parameters as the second phase initial pulse. The initial and secondary pulses were applied in the absence of compound, and upon application of 1 μM and 10 μM test concentrations. Small molecule effects on hERG current density were quantified by […].", "units": {"hERG current change (%, negative = inhibition) at 1uM": "%"}, "values": [
      {"compound": "CCOC(=O)c1nn(-c2ccc(F)cc2)c(=O)cc1OCC(=O)Nc1ccc(OCC)cc1", "hERG current change (%, negative = inhibition) at 1uM": 10.8},
      {"compound": "O=C(Nc1ccc(N2CCN(C(=O)c3cccs3)CC2)cc1)c1ccc([N+](=O)[O-])o1", "hERG current change (%, negative = inhibition) at 1uM": -15.8},
      {"compound": "COc1ccc(CN2CCC(C(=O)c3ccc(Cl)cc3)CC2)cc1", "hERG current change (%, negative = inhibition) at 1uM": -80.9},
      {"compound": "COc1cc(-c2nc3ccccn3c2NCC2CCCO2)ccc1O", "note": "(stereo not shown)", "hERG current change (%, negative = inhibition) at 1uM": 2.7},
      {"compound": "CCCCCCN1C=CC=C/C1=C\\C=C(C#N)C#N", "hERG current change (%, negative = inhibition) at 1uM": -69.9},
      {"compound": "O=C1N/C(=N/N=C/c2ccc(O)cc2)SC1Cc1ccccc1", "note": "(stereo not shown)", "hERG current change (%, negative = inhibition) at 1uM": -0.776},
      {"compound": "Cc1cc(C)c2[nH]c3nc(SCC(=O)O)nnc3c2c1", "hERG current change (%, negative = inhibition) at 1uM": 16.7},
      {"compound": "Cc1nc2sccn2c(=O)c1S(=O)(=O)NCCc1ccccc1", "hERG current change (%, negative = inhibition) at 1uM": -10.2},
      {"compound": "CCn1ncc(CN2CCCC(CNC(=O)c3ccc(F)cc3)C2)c1C", "note": "(stereo not shown)", "hERG current change (%, negative = inhibition) at 1uM": 1.73},
      {"compound": "CN(C)CCCN(C(=O)CCc1ccccc1)c1nc2ccc(F)cc2s1.Cl", "hERG current change (%, negative = inhibition) at 1uM": -24.8},
      {"compound": "O=C(CN1CCN(c2ccc(Cl)cc2)CC1)NCc1ccccc1", "hERG current change (%, negative = inhibition) at 1uM": -23.6},
      {"compound": "COc1cccc(C(=O)Nc2cccc(-c3nnc(-c4ccco4)o3)c2)c1", "hERG current change (%, negative = inhibition) at 1uM": -1.01},
      {"compound": "CCC(=O)N1CCN(c2ccc(NC(=O)COc3ccc(CC)cc3)cc2)CC1", "hERG current change (%, negative = inhibition) at 1uM": 10.9},
      {"compound": "OCCOc1cccc(CN2CCC(CO)(CCOc3ccccc3)CC2)c1", "hERG current change (%, negative = inhibition) at 1uM": -2.72},
      {"compound": "C#CCn1c(=NC(=O)c2ccc(Cl)s2)sc2cccc(OC)c21", "hERG current change (%, negative = inhibition) at 1uM": 14.9},
      {"compound": "CC(=O)c1cc(CN2CCC(n3nccc3NC(=O)c3ccccc3Cl)CC2)cs1", "hERG current change (%, negative = inhibition) at 1uM": -40.5},
      {"compound": "CCN(CC)CCNC(=O)c1[nH]c2ccc(OCc3ccccc3)cc2c1C", "hERG current change (%, negative = inhibition) at 1uM": -61.3},
      {"compound": "CCCCn1c(O)c(C(CC)=Nc2ccc(OC)cc2OC)c(=O)[nH]c1=O", "hERG current change (%, negative = inhibition) at 1uM": 4.73},
      {"compound": "O=c1[nH]c(=O)c2nc3ccccc3nc2[nH]1", "hERG current change (%, negative = inhibition) at 1uM": 2.78},
      {"compound": "O=C(c1ccc2nc3ccccc3c(=O)n2c1)N1CCN(Cc2ccc3c(c2)OCO3)CC1", "hERG current change (%, negative = inhibition) at 1uM": -12.2},
      {"compound": "CN(CCOc1ccccc1)C(=O)C1CCC(=O)N(CCc2ccc(Cl)cc2)C1", "note": "(stereo not shown)", "hERG current change (%, negative = inhibition) at 1uM": -51.2},
      {"compound": "O=C(Nc1ccnn1C1CCN(Cc2ccccc2OC(F)F)CC1)c1cccnc1", "hERG current change (%, negative = inhibition) at 1uM": 2.05},
      {"compound": "CCN(CC(=O)Nc1c(F)cccc1F)C(=O)c1ccc(C#N)cc1", "hERG current change (%, negative = inhibition) at 1uM": 8.99},
      {"compound": "CC1(C)Cc2c(cnn2-c2ccc(F)cc2)C(NC(=O)C2CCC2)C1", "note": "(stereo not shown)", "hERG current change (%, negative = inhibition) at 1uM": -56.8},
      {"compound": "COc1cc(/C=C2\\C(=N)N3N=CSC3=NC2=O)ccc1OS(=O)(=O)c1ccccc1", "hERG current change (%, negative = inhibition) at 1uM": 6.08}
    ]}
  ]
}
